# Measurements published in PubChem BioAssay (Tox21).
# Unmarked numbers belong to inactive results. Records with an inconclusive call do not appear. Where a call stands in place of a potency, no number is given. Active and inactive are the calls of the source. Unless noted, calls come from the whole dose curve; as a rule, active = well fitted curve in the direction sought with a large enough effect in the repeat runs; inconclusive = weak or mixed curves; inactive = no such curve, though single readings can be large; an effect the other way counts as inactive or inconclusive.
# Legend:
# [1] = qHTS assay for small molecule agonists of the p53 signaling pathway (AID 651631; calls by dose curve; note: nearly all actives have a fitted effect of over 15% in size)
# How it was run: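 Fluorescence intensity from cleaved LiveBLAzer B/G substrate (2 h, room temperature) served as the signal. Beforehand, HCT-116 reporter cells bearing p53 response elements were treated 16 h at 37 °C with DMSO-dissolved compounds.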
# [2] = qHTS assay for small molecules that induce genotoxicity in human embryonic kidney cells expressing luciferase-tagged ATAD5 (AID 651632); note: nearly all actives have a fitted effect of over 15% in size
# How it was run: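 Luminescent reporter readout, HEK293T ATAD5-luc line: 16 hr drug exposure (37C, 5% CO2) followed by Amplite, 30 min RT.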
# [3] = qHTS assay for small molecule agonists of the p53 signaling pathway - cell viability (AID 651633; calls by dose curve;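 note: p53RE-bla HCT reporter cells with a stable beta-lactamase p53 reporter; nearly all actives have a fitted effect of over 30% in size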)
# How it was run: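 Viability counter-read: CellTiter-Glo luminescence (30 min, room temperature) in the same p53RE-bla plates. These plates had been exposed to compounds for 16 h at 37 C.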
# [4] = qHTS assay for small molecule disruptors of the mitochondrial membrane potential (AID 720635); note: potency is the fitted concentration of half-maximal effect
# How it was run: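 Mitochondrial membrane potential tracked with Mito-MPS dye, red aggregates (ex 540/em 590 nm) against green monomers (ex 490/em 535 nm). Compound treatment 1 hr at 37C, dye 30 min in HepG2.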
# [5] = qHTS assay to test for compound auto fluorescence at 590 nm (red) in HepG2 cells (AID 720674)
# How it was run: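 1 hr compound incubation on HepG2 cells, 37 C, 5% CO2; plate read ex 540 nm / em 590 nm; intensities reported as Rose Bengal sodium equivalents.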
# [6] = qHTS assay to test for compound auto fluorescence at 535 nm (green) in HepG2 cells (AID 720675)
# [7] = qHTS assay to test for compound auto fluorescence at 460 nm (blue) in HEK293 cells (AID 720678)
# How it was run: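 Measured: blue fluorescence (Ex 405/Em 460 nm) of compound-treated HEK293 cells, incubated overnight at 37C with 5% CO2 and scaled to triamterene equivalents.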
# [8] = qHTS assay to test for compound auto fluorescence at 590 nm (red) in HEK293 cells (AID 720679)
# How it was run: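 Using HEK293 cells at 2,000 per well, the screen added 23 nL of each compound after cell attachment and incubated overnight (37C, 5% CO2). The plate reader then captured red-label fluorescence, Ex/Em 540/590nm.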
# [9] = qHTS assay to test for compound auto fluorescence at 535 nm (green) in HEK293 cells (AID 720680)
# [10] = qHTS assay to test for compound auto fluorescence at 460 nm (blue) in HEK293 cell free culture (AID 720681)
# How it was run: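 Blue fluorescence (Ex 405/Em 460 nm, triamterene-equivalent) was read immediately after pin transfer of compound or DMSO into medium (DMEM, 10% FBS) without cells.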
# [11] = qHTS assay to test for compound auto fluorescence at 535 nm (green) in HEK293 cell free culture (AID 720682)
# How it was run: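 Intrinsic compound fluorescence is measured in culture medium containing 10% FBS, with excitation at 485 nm and detection at 535 nm, referenced to fluorescein.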
# [12] = qHTS assay to test for compound auto fluorescence at 590 nm (red) in HEK293 cell free culture (AID 720683)
# How it was run: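 Red-channel autofluorescence of compounds in culture medium (DMEM, 10% FBS), no cells, measured at 540/590 nm. Rose Bengal sodium is the reference fluorophore for equivalence.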
# [13] = qHTS assay to test for compound auto fluorescence at 460 nm (blue) in HepG2 cell free culture (AID 720685)
# How it was run: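 Compound (23 nL) or DMSO pinned into cell-free MEM with 10% FBS; blue fluorescence read at 405/460 nm excitation/emission, expressed as auto-fluorescence equivalency to triamterene.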
# [14] = qHTS assay to test for compound auto fluorescence at 535 nm (green) in HepG2 cell free culture (AID 720686)
# [15] = qHTS assay to test for compound auto fluorescence at 460 nm (blue) in HepG2 cells (AID 720687)
# How it was run: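 Blue-channel autofluorescence (Ex/Em 405/460 nm, triamterene-equivalent) was measured after 1 hr compound exposure at 37 C, 5% CO2. Cells were HepG2, plated overnight at 37 C in MEM plus 10% FBS.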
# [16] = qHTS assay for small molecule disruptors of the mitochondrial membrane potential - cell viability (AID 720634; calls by dose curve; note: nearly all actives have a fitted effect of over 20% in size; note: potency is the fitted concentration of half-maximal effect)
# How it was run: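 HepG2, 1 hr compound, 37 C. ATP luminescence via CellTiter-Glo, 30 min RT, same well as m-MPI.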
# [17] = target: Glucocorticoid receptor (Homo sapiens) (UniProt P04150); experiment: qHTS assay to identify small molecule agonists of the glucocorticoid receptor (GR) signaling pathway (AID 720691; active = well fitted activation curve with a large enough effect in the signal ratio in the repeat runs, not every such curve was filed as active; the % refers to the signal ratio); conditions: GR-bla HeLa, beta-lactamase reporter ratio, 18 h; activation: at 62.4 µM (top of the series)
# Glucocorticoid receptor (Homo sapiens), sequence (P04150 whole entry, looked up): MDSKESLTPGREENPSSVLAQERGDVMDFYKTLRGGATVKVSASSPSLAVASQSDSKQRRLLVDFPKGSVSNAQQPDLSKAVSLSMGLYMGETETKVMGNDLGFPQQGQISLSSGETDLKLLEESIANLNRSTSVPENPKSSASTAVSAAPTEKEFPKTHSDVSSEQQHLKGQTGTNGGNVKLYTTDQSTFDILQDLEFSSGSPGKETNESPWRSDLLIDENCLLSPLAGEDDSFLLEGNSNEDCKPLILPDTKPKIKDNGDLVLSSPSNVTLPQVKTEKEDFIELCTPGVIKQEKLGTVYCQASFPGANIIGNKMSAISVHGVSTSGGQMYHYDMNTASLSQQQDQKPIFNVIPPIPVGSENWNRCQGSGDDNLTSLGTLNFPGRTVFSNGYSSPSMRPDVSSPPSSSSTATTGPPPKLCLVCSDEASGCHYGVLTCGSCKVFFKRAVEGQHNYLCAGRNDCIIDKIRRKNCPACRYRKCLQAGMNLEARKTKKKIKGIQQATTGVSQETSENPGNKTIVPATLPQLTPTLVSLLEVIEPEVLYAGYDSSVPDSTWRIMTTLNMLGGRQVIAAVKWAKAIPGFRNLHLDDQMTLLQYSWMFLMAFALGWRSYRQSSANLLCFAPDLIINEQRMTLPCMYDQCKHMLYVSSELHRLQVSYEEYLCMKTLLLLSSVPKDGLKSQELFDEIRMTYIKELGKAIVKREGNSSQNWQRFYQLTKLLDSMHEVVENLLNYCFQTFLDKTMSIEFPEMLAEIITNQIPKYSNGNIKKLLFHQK
# How it was run: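 qHTS in GR-bla HeLa cells: 4 h settling at 37 C/5% CO2, 18 h compound incubation at 37 C, 2 h LiveBLAzer B/G FRET substrate at room temperature, fluorescence intensity measured.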
# [18] = target: Glucocorticoid receptor (Homo sapiens) (UniProt P04150); experiment: qHTS assay to identify small molecule antagonists of the glucocorticoid receptor (GR) signaling pathway (AID 720692; active = well fitted inhibition curve with a large enough effect in the signal ratio in the repeat runs, not every such curve was filed as active; the % refers to the signal ratio)
# How it was run: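 Inhibition of glucocorticoid signalling is measured in HeLa cells with a GRE-controlled beta-lactamase reporter; cells are co-treated with compound and 5 nM dexamethasone (final) for 18 h before FRET substrate readout.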
# [19] = qHTS assay for small molecules that induce genotoxicity in human embryonic kidney cells expressing luciferase-tagged ATAD5 - cell viability (AID 651634; calls by dose curve; note: nearly all actives have a fitted effect of over 25% in size)
# How it was run: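 Viability read: CellTiter-Fluor fluorescence, 30 min at 37C. Cells: HEK293T, luciferase-tagged ATAD5. Exposure: 15.5 hr, 37C, 5% CO2, compound or DMSO vehicle.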
# [20] = qHTS assay to test for compound auto fluorescence at 590 nm (red) in HepG2 cell free culture (AID 720684)
# How it was run: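 Steps: dispense MEM/10% FBS medium, no cells; pin compound or DMSO vehicle; read red channel, Ex/Em 540/590 nm. Output given as Rose Bengal sodium equivalents.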
SMILES,Potency [1],outcome [2],Potency [3],Potency [4],outcome [5],outcome [6],outcome [7],outcome [8],outcome [9],outcome [10],outcome [11],outcome [12],outcome [13],outcome [14],outcome [15],Potency [16],Potency [17],Potency [18],Potency [19],outcome [20]
C[C@H]1C[C@H]2[C@@H]3CCC4=CC(=O)C=C[C@]4(C)[C@@]3(F)[C@@H](O)C[C@]2(C)[C@@]1(O)C(=O)CO,inactive,inactive,inactive,inactive,inactive,inactive,inactive,inactive,inactive,inactive,inactive,inactive,inactive,inactive,inactive,–,–,–,–,–
ON=C1CCCCC1,inactive,inactive,inactive,inactive,inactive,inactive,inactive,inactive,inactive,inactive,inactive,inactive,inactive,inactive,–,inactive,inactive,inactive,–,–
COc1ccc(Cl)cc1C(=O)NCCc1ccc(S(=O)(=O)NC(=O)NC2CCCCC2)cc1,inactive,inactive,inactive,–,inactive,inactive,inactive,inactive,inactive,inactive,inactive,inactive,inactive,inactive,inactive,–,–,–,inactive,inactive
O=c1[nH]nnc2ccccc12,inactive,inactive,inactive,inactive,inactive,inactive,inactive,inactive,inactive,inactive,inactive,inactive,inactive,inactive,inactive,–,–,–,–,–
C=CCOC(=O)c1ccccc1C(=O)OCC=C,inactive,inactive,inactive,–,inactive,inactive,inactive,inactive,inactive,inactive,inactive,inactive,inactive,inactive,–,inactive,–,–,–,inactive
CN(C)CCC(c1ccc(Cl)cc1)c1ccccn1 (stereo not given),inactive,–,inactive,inactive,inactive,inactive,inactive,inactive,inactive,inactive,inactive,inactive,inactive,inactive,inactive,inactive,inactive,inactive,–,inactive
O=C(CC(C(=O)OC1CCCCC1)S(=O)(=O)O)OC1CCCCC1 (stereo not given),inactive,inactive,inactive,inactive,inactive,inactive,inactive,inactive,inactive,inactive,inactive,inactive,inactive,inactive,inactive,inactive,–,inactive,–,inactive
c1ccc(OCCOc2ccccc2)cc1,inactive,inactive,inactive,24.3 µM (active),inactive,inactive,inactive,inactive,inactive,inactive,inactive,inactive,–,inactive,inactive,–,–,inactive,–,inactive
O=S1(=O)CC=CC1,inactive,inactive,inactive,inactive,inactive,inactive,inactive,inactive,inactive,inactive,inactive,inactive,–,inactive,–,inactive,inactive,inactive,–,–
CC(c1cc2ccccc2s1)N(O)C(N)=O (stereo not given),–,inactive,–,inactive,inactive,inactive,inactive,inactive,inactive,inactive,inactive,inactive,–,inactive,inactive,27.3 µM (active),inactive,inactive,inactive,inactive
CN(C)CCC(c1ccccc1)c1ccccn1 (stereo not given),inactive,–,inactive,–,inactive,inactive,inactive,inactive,inactive,inactive,inactive,inactive,inactive,inactive,–,inactive,–,inactive,–,–
CCCCC(CC)COC(=O)C(C#N)=C(c1ccccc1)c1ccccc1 (stereo not given),–,inactive,inactive,27.3 µM (active),inactive,inactive,inactive,inactive,inactive,inactive,inactive,inactive,inactive,inactive,inactive,15.4 µM (active),–,inactive,inactive,inactive
CCc1ccc(CCOc2ccc(CC3SC(=O)NC3=O)cc2)nc1 (stereo not given),–,inactive,inactive,–,inactive,inactive,inactive,inactive,inactive,inactive,inactive,inactive,–,inactive,–,–,–,–,inactive,–
O=C(O)c1ccccc1C(c1ccc(O)cc1)c1ccc(O)cc1,–,inactive,inactive,–,inactive,inactive,inactive,inactive,inactive,inactive,inactive,inactive,inactive,inactive,inactive,inactive,–,inactive,–,–
C#C[C@]1(O)CC[C@H]2[C@@H]3CCC4=CC(=O)CC[C@@H]4[C@H]3CC[C@@]21C,–,inactive,–,inactive,inactive,inactive,inactive,inactive,inactive,inactive,inactive,inactive,–,inactive,inactive,–,inactive,–,inactive,inactive
COc1ccc2cc([C@H](C)C(=O)O)ccc2c1,–,–,inactive,inactive,inactive,inactive,inactive,inactive,inactive,inactive,inactive,inactive,inactive,inactive,inactive,inactive,–,–,inactive,inactive
CC1=CC(=O)NS(=O)(=O)O1,–,–,inactive,inactive,inactive,inactive,inactive,inactive,inactive,inactive,inactive,inactive,–,inactive,–,inactive,inactive,inactive,–,inactive
CCCCCC/C(C=O)=C\c1ccccc1,–,inactive,inactive,inactive,inactive,inactive,inactive,inactive,inactive,inactive,inactive,inactive,inactive,inactive,inactive,inactive,inactive,inactive,–,inactive
CC(C)c1ccc(S(=O)(=O)O)cc1,–,inactive,inactive,inactive,inactive,inactive,inactive,inactive,inactive,inactive,inactive,inactive,inactive,inactive,–,inactive,–,–,–,inactive
OCc1cccnc1,–,inactive,–,–,inactive,inactive,inactive,inactive,inactive,inactive,inactive,inactive,–,inactive,–,inactive,–,–,inactive,inactive
OCC(CO)(CBr)CBr,–,inactive,inactive,inactive,inactive,inactive,inactive,inactive,inactive,inactive,inactive,inactive,–,inactive,–,inactive,inactive,inactive,–,–
O=[N+]([O-])c1ccc(/C=C/c2ccc([N+](=O)[O-])cc2S(=O)(=O)O)c(S(=O)(=O)O)c1,–,inactive,inactive,inactive,inactive,inactive,inactive,inactive,inactive,inactive,inactive,inactive,inactive,inactive,inactive,–,–,inactive,–,inactive
COCCCOc1ccnc(CS(=O)c2nc3ccccc3[nH]2)c1C (stereo not given),inactive,–,inactive,–,inactive,inactive,inactive,inactive,inactive,inactive,inactive,inactive,inactive,inactive,–,inactive,–,inactive,–,inactive
CC(=O)Nc1ccccc1,–,inactive,inactive,–,inactive,inactive,inactive,inactive,inactive,inactive,inactive,inactive,inactive,inactive,–,–,–,inactive,inactive,inactive
